Measurements from PubChem BioAssay AID624267 (The Scripps Research Institute Molecular Screening Center, 2012).
The campaign covered roughly 360,000 compounds. About 1,400 (0.39%) were called active. No stated cut-off is given here; in the data, active means inhibition above about 21%; inactive means the rest. This excerpt belongs to a sample that is enriched for actives.

Target: Receptor-interacting serine/threonine-protein kinase 2 (Homo sapiens) (UniProt O43353)
Assay: NOD2-RIPK2 binding disruptors in cells, primary screen, fluorescence, CHO cells, BLA complementation (AID 624267);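 further: 0% = vehicle only and 100% = reference blocker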
Details: CHO BLA complementation NOD2-RIPK2, CCF4 ratio; at 4.98 µM; hits give high values

Receptor-interacting serine/threonine-protein kinase 2 (Homo sapiens), sequence (O43353 whole entry, looked up): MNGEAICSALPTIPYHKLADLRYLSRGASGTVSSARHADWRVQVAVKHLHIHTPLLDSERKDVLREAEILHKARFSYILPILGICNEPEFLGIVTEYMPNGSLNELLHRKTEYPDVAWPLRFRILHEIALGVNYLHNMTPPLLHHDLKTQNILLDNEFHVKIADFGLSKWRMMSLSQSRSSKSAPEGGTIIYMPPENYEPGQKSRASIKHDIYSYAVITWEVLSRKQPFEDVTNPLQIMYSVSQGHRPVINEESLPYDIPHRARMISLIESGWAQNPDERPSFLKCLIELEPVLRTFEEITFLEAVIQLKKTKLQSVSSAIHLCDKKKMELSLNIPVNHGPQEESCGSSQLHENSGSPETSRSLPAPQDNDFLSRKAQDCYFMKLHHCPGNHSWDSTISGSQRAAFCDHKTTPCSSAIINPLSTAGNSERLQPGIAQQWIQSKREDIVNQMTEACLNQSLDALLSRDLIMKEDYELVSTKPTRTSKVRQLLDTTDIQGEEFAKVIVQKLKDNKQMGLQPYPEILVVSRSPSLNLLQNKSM

Compound	inhibition
COC(=O)C1=C(c2ccc(Cl)c(C(F)(F)F)c2)C[C@@H]2CC[C@H]1N2C(=O)NC1CC1	-1.54% (inactive)
CC(=NCc1ccc2c(c1)OCO2)c1c(O)[nH]c(=O)[nH]c1=O	4.27% (inactive)
CCOC(=O)c1cccc(C2=C(CNC(=O)c3ccncc3)[C@H]3CC[C@@H](C2)N3Cc2ccccc2)c1	-12.2% (inactive)
CCOC(=O)[C@]12Cc3ccccc3[C@H]1N(C1CCCCC1)C(=O)c1cc(OC)ccc12	43.5% (active)
COc1cc(OC)cc(C2(C#N)CCN(C)CC2)c1	-12.2% (inactive)
CC(=O)OC1C2(CC3N4C(=O)C5(CO)SSC4(CC31O)C(=O)N5C)OC(C)C(C)(C)C2=O (stereo not given)	63.9% (active)
CC[C@H]1CC2CN3CCc4c([nH]c5ccccc45)C(C(=O)OC)(C2)C13 (stereo not given in full)	-13.6% (inactive)
CC(C(=O)Nc1ccc(Cl)cc1Cl)N1CC=C(c2ccccc2)CC1 (stereo not given)	-16.5% (inactive)
Cc1ccc2c(c1)C1CN(C)CCC1N2C(=O)Cn1nnc(-c2ccccc2F)n1 (stereo not given)	-3.9% (inactive)
CCOC(=O)[C@]12Cc3cc(OC)ccc3[C@H]1N(C(C)C)C(=O)c1ccccc12	-1.01% (inactive)
CNCC(O)c1cc(F)c(OCc2ccccc2)c(OCc2ccccc2)c1F (stereo not given)	-9.31% (inactive)
CN(C)CC1Oc2ccccc2OC1(O)c1ccccc1 (stereo not given)	54.1% (active)
CCN1CCN(Cc2cc(OC)c3c(c2)OCO3)CC1	-5.64% (inactive)
COc1ccccc1NC(=O)N1C[C@@H]2C[C@@H](C1)c1cccc(=O)n1C2	-9.61% (inactive)
c1ccc(CCNC2CCCCCC2)cc1	-21.6% (inactive)
